Reference: PubChem BioAssay (NCI)
Compounds without any hit were thinned out: in the full panel of roughly 83,000, 20% have a hit.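 Assay: single dose, 48 h. Readout: percent growth (0 = no net growth; negative = cell death). Active: <10.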 Unmarked numbers belong to inactive results. Calls of active or inactive are those of the source.

Tests used:
Assay in all cases: NCI-60 one-dose screen, 48 h (100 = growth as untreated, 0 = no growth, -100 = all killed)
Details in all cases: 10 µM unless noted
HCT-15 colon = system: HCT-15 colon
HT29 colon = system: HT29 colon
SNB-75 CNS = system: SNB-75 CNS
SNB-19 CNS = system: SNB-19 CNS
U251 CNS = system: U251 CNS
PC-3 prostate = system: PC-3 prostate
SK-MEL-5 melanoma = system: SK-MEL-5 melanoma
UACC-62 melanoma = system: UACC-62 melanoma
LOX IMVI melanoma = system: LOX IMVI melanoma
SK-MEL-28 melanoma = system: SK-MEL-28 melanoma

Row | SMILES | growth (HCT-15 colon) | growth (HT29 colon) | growth (SNB-75 CNS) | growth (SNB-19 CNS) | growth (U251 CNS) | growth (PC-3 prostate) | growth (SK-MEL-5 melanoma) | growth (UACC-62 melanoma) | growth (LOX IMVI melanoma) | growth (SK-MEL-28 melanoma)
1 | Cc1nc(N2CCOCC2)sc1S(N)(=O)=O | 105% | 102% | -0.593% (active) | 102% | 92.9% | 92.3% | 100% | 94% | 95.8% | 104%
2 | COc1cnc2c(c1)C(=O)c1c-2n(CCCNCCO)c(=O)c2ccncc12 | 23.1% | 3.25% (active) | 12.1% | 7.52% (active) | 0.604% (active) | 6.97% (active) | -78.4% (active) | -49.1% (active) | -40.5% (active) | -13.1% (active)
3 | O=c1oc2ccc([N+](=O)[O-])cc2cc1Br | 100% | 102% | 86.6% | 108% | 101% | 96.8% | 102% | 101% | 97.2% | 107%
4 | O=c1oc2ccccc2cc1C1=NN=C(SCc2ccccc2)SC1 | 101% | 105% | 85.7% | 103% | 92.2% | 94% | 100% | 101% | 99.7% | 109%
5 | CCOC(=O)C(=Cc1cccc(Br)c1)C(=O)OCC | 15.1% | 18% | 13.2% | 50.9% | 26.8% | 40.8% | 50.3% | 44.2% | -8.96% (active) | 39.2%
6 | Clc1ccc(Nc2nnc(COc3ccccc3)c3ccccc23)cc1 | 4.45% (active) | 1.32% (active) | 13.1% | 22% | -12.7% (active) | -0.2% (active) | -96.1% (active) | -27.7% (active) | -62% (active) | 4.73% (active)
7 | CCCCCOc1ccc(C(=O)/C(Br)=C/C(=O)O)cc1 | 89.1% | 105% | 73.8% | 98.8% | 86.7% | 99.6% | 104% | 90.9% | 86.4% | 87.4%
8 | CNC(=O)c1c(NC(=O)c2ccc(C(F)(F)F)cc2)sc2c1CCC(=O)C2 | -54.1% (active) | 5.12% (active) | -17.4% (active) | 2.58% (active) | -12.8% (active) | -30.9% (active) | -71.6% (active) | -29.1% (active) | 1.51% (active) | 4.24% (active)
9 | N#C/C(=C\c1ccc(Br)cc1)n1nnc2ccc(F)cc21 | -18.2% (active) | 3.64% (active) | 0.279% (active) | 19.5% | 1.71% (active) | 7.5% (active) | 6.12% (active) | -54.7% (active) | -63.7% (active) | -5.29% (active)
10 | CN(CCOc1ccc(C#N)cc1)CCOc1ccc(C#N)cc1 | 85.8% | 88.7% | 83.4% | 44.5% | 78% | 71.7% | 6.74% (active) | 73.4% | 84.9% | 94.9%
11 | COc1cc2oc(-c3cccc(NC(=O)c4cccc(Br)c4)c3)cc(=O)c2c(OC)c1OC | 31.3% | 34.7% | 62.6% | 75.2% | 53.9% | 34.6% | 48.6% | 57.1% | 39.6% | 71.1%
12 | CC1=NN(c2nc(SCC(=O)Nc3nc4ccc(C)cc4s3)nc(-c3ccccc3)c2C#N)C(=O)C1 | 105% | 104% | 75.4% | 97.3% | 102% | 97.1% | 100% | 94.3% | 101% | 105%
13 | COC(=O)c1cc(-c2ccccc2)[nH]c1N/N=C/c1c(Cl)cccc1Cl | 15% | -8.44% (active) | 0.903% (active) | 13.6% | 12.1% | 5.23% (active) | 16.8% | 42.4% | 21% | 11.4%
14 | OCCCC1CCN(C(Cc2ccccc2)c2ccccc2)CC1 (stereo not given) | 100% | 76.5% | 84.2% | 101% | 93.2% | 70.8% | 101% | 97.7% | 93.2% | 64.8%
15 | Nc1nc(=S)c2ncn(C3OC(COP(=O)(O)O)C(O)C3O)c2[nH]1 (stereo not given) | 9.49% (active) | 7.19% (active) | 47.8% | 96.1% | 47.3% | 29.1% | 69.5% | 14% | 3.07% (active) | 73.5%
16 | O=C(OCc1ccc2cccc(O)c2n1)N1CCN(C(=O)c2cc3cc(F)ccc3[nH]2)CC1 | -36.4% (active) | -70.4% (active) | -45.2% (active) | 47.1% | -87.2% (active) | -43.9% (active) | -79.6% (active) | -93.8% (active) | -91.8% (active) | -91.2% (active)
17 | CCN(c1ccc(Cl)cc1)c1nc(-c2ccc([N+](=O)[O-])cc2)cs1 | 98.1% | 91% | 96.8% | 95.4% | 102% | 92.6% | 99.7% | 79.8% | 93% | 105%
18 | COc1ccc(-c2csc(N(C(=O)N3CCN(c4cc5c(cc4F)c(=O)c(C(=O)O)cn5C4CC4)CC3)c3ccccc3)n2)cc1 | 9.72% (active) | 3.36% (active) | 22.5% | 20.8% | 19.1% | 9.97% (active) | -21.6% (active) | 13% | 2.06% (active) | 36.3%
19 | O=C(CSc1nc2ccc([N+](=O)[O-])cc2[nH]1)Nc1cccc(C(F)(F)F)c1 | 23.5% | 11.3% | 25.5% | 15.2% | 16.4% | 9.66% (active) | -1.54% (active) | 6.34% (active) | 26.9% | 22.2%
20 | N#Cc1nn(-c2cc(=O)[nH]c3ccc(Cl)cc23)c(N)c1C#N | 108% | 101% | 113% | 98.8% | 103% | -87.3% (active) | 102% | 81.9% | 96.6% | 104%
21 | N#Cc1c(-c2ccccc2)cc(-c2ccccc2)n(CCCCCC(=O)Nc2ccccc2N)c1=O | 51.7% | 43.7% | 32.2% | 68.2% | 61.2% | 43.7% | 21.2% | 65.5% | 26.2% | 80.5%
22 | N#C/C(=C\c1ccc(-c2ccc(Cl)cc2)o1)C(=O)Nc1ncc(Cc2ccc(Cl)cc2)s1 | 37.6% | 62.4% | -31.1% (active) | 79.1% | -33.9% (active) | 28.8% | 94.7% | 46.1% | 15.5% | 34.2%
23 | CCSc1nc(NC)c2cc(-c3ccc(C(F)(F)F)cc3)ccc2n1 | 95.5% | 98.9% | 99.4% | 97% | 103% | 94.9% | 97.9% | 92.9% | 106% | 95%
24 | Cc1ccc(Sc2oc(-c3ccc(C)cc3)nc2[P+](c2ccccc2)(c2ccccc2)c2ccccc2)cc1 | 0.625% (active) | 1.95% (active) | -23.6% (active) | 14% | 12.9% | 5.64% (active) | -97.7% (active) | -38.1% (active) | -69.3% (active) | 17%
25 | N=C(N)c1ccc(-c2ccc(-c3ccc(Cl)cc3)s2)nc1 | -78.1% (active) | -38.1% (active) | 95.8% | 49.9% | -68.1% (active) | -75.3% (active) | 82.8% | 89.9% | -89% (active) | 108%
26 | COc1ccc(C(=S)N2CCN(c3ccccc3Cl)CC2)cc1OC | 95.2% | 102% | 85.6% | 85.3% | 102% | 90.3% | 96.4% | 89.2% | 92.7% | 103%
27 | Cc1cccnc1NC(=S)Nc1ncccc1C | 104% | 103% | 96.2% | 104% | 99.7% | 99.9% | 101% | 100% | 107% | 111%
